Among the test systems are SK-MEL-2 melanoma; EKVX NSCLC; SN12C renal; UO-31 renal; TK-10 renal; ACHN renal; CAKI-1 renal; A498 renal; CCRF-CEM leukemia; MOLT-4 leukemia; SR leukemia; RPMI-8226 leukemia; OVCAR-5 ovarian; OVCAR-4 ovarian; SK-OV-3 ovarian; IGROV1 ovarian; OVCAR-3 ovarian; HS 578T breast; NCI/ADR-RES ovarian; OVCAR-8 ovarian.
What all share (assay): NCI-60 one-dose screen, 48 h (100 = growth as untreated, 0 = no growth, -100 = all killed)
What all share (conditions): 10 µM unless noted

About 83,000 compounds went through this panel and 20% of them were active in at least one assay; those are over-represented in the sample as a whole.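 Single-concentration screen, 48 h exposure, 96-well plates. Endpoint: percent growth. Below 10 = active.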 A number with no mark means an inactive call. Active and inactive are the calls of the source.

In the case of `CCCCCCNc1cc(C)nc2ccc(OC)cc12`, the growth is 73.7% in the experiment on SK-MEL-2 melanoma; 65.7% in the experiment with EKVX NSCLC; 67.9% in the experiment with SN12C renal; 40.4% with UO-31 renal; 80.4% in the experiment on TK-10 renal; 76.4% in the experiment on ACHN renal. Besides, the growth in the experiment on CAKI-1 renal was 70.9%; in the experiment with A498 renal, 22%; in the experiment on CCRF-CEM leukemia, 60.7%; in the experiment on MOLT-4 leukemia, 50.4%; with SR leukemia, 23.2%; in the experiment with RPMI-8226 leukemia, 34.4%. The growth with OVCAR-5 ovarian is 64.4%; with OVCAR-4 ovarian, 55%; with SK-OV-3 ovarian, 73.8%; in the experiment with IGROV1 ovarian it was 55.5%; with OVCAR-3 ovarian, 65.8%; with HS 578T breast it was 87%. Besides, the growth in the experiment on NCI/ADR-RES ovarian was 45.1%.

On to `CC(=O)Nc1ccc(C(=O)/C=C/c2ccccc2)cc1`, for which the growth in the experiment with SK-MEL-2 melanoma was 78.2%; in the experiment with EKVX NSCLC it was 95.2%; in the experiment on SN12C renal it was 77.2%; with UO-31 renal, 51.8%; in the experiment on TK-10 renal, 82.1%; in the experiment on ACHN renal, 94.6%. In addition, the growth with CAKI-1 renal is 88.2%; in the experiment on A498 renal, 74%; in the experiment with CCRF-CEM leukemia it was 95.1%; in the experiment with MOLT-4 leukemia, 81.6%; with SR leukemia, 49.6%; in the experiment with OVCAR-8 ovarian, 75.1%. Moreover, the growth was 94.6% in the experiment with OVCAR-5 ovarian; 99.9% in the experiment on OVCAR-4 ovarian; 105% with SK-OV-3 ovarian; 77% in the experiment with IGROV1 ovarian; 77.3% in the experiment on OVCAR-3 ovarian; 98.8% with HS 578T breast. For the same compound, the growth in the experiment with NCI/ADR-RES ovarian was 94.2%.

Take `c1ccc(-c2oc3ccccc3c2-c2ccccc2)cc1`: the growth in the experiment with SK-MEL-2 melanoma was 92.9%; in the experiment with EKVX NSCLC, 96.6%; with SN12C renal it was 92.2%; in the experiment on UO-31 renal it was 86.4%; in the experiment on TK-10 renal it was 110%; with ACHN renal it was 97.3%. Further, the growth with CAKI-1 renal is 69.4%; in the experiment on A498 renal, 89.9%; in the experiment on CCRF-CEM leukemia, 86.1%; with MOLT-4 leukemia, 54.9%; in the experiment on SR leukemia, 57.3%; with RPMI-8226 leukemia, 107%. Also, the growth was 102% in the experiment on OVCAR-8 ovarian; 105% with OVCAR-5 ovarian; 101% in the experiment with SK-OV-3 ovarian; 87.8% in the experiment with IGROV1 ovarian; 100% in the experiment on OVCAR-3 ovarian; 110% in the experiment on HS 578T breast. Further, the growth with NCI/ADR-RES ovarian is 110%.

Regarding `COc1ccc(/C(C)=C(\c2ccc(Cl)cc2)c2ccc(OCCCN(C)C)cc2)cc1F`, the growth in the experiment on SK-MEL-2 melanoma is 97.2%; in the experiment on EKVX NSCLC, 85.4%; with SN12C renal, 76%; with UO-31 renal, 54.2%; in the experiment with TK-10 renal, 78.6%; in the experiment on ACHN renal it was 76.7%. Further, the growth is 57.3% with CAKI-1 renal; 80.1% in the experiment on A498 renal; 48.2% in the experiment on CCRF-CEM leukemia; 43.1% in the experiment on MOLT-4 leukemia; -19.7% (active) in the experiment with SR leukemia; 71.5% with OVCAR-8 ovarian. Further, the growth in the experiment with OVCAR-5 ovarian is 72.6%; in the experiment on OVCAR-4 ovarian, 54.1%; in the experiment with SK-OV-3 ovarian it was 81.9%; in the experiment with IGROV1 ovarian, 48.5%; in the experiment on OVCAR-3 ovarian, 63.5%; with HS 578T breast it was 56.3%. In the experiment with NCI/ADR-RES ovarian, the growth is 77.1%.

For the compound `COc1ccc(N=c2nc3sc4cc(Cl)ccc4n3c(N)c2C#N)cc1`, the growth in the experiment on SK-MEL-2 melanoma is 58.6%; in the experiment with EKVX NSCLC, 70.8%; with SN12C renal, 98.4%; in the experiment on UO-31 renal, 64.1%; in the experiment with TK-10 renal it was 118%; with ACHN renal it was 98.2%. The growth with CAKI-1 renal was 69.2%; in the experiment on A498 renal, 100%; in the experiment with CCRF-CEM leukemia it was 89.2%; with MOLT-4 leukemia, 37.7%; in the experiment with SR leukemia, 91.2%; in the experiment with RPMI-8226 leukemia, 101%. Besides, the growth is 59.3% in the experiment on OVCAR-8 ovarian; 107% with OVCAR-5 ovarian; 59.4% in the experiment with SK-OV-3 ovarian; 80.4% in the experiment with IGROV1 ovarian; 114% in the experiment with OVCAR-3 ovarian; 34.5% with HS 578T breast. For the same compound, in the experiment on NCI/ADR-RES ovarian, the growth is 63.8%.

As for `Cc1cc(=O)[nH]c(N/N=C/c2cc(Br)ccc2O)n1`, the growth in the experiment on SK-MEL-2 melanoma is 26.9%; in the experiment with EKVX NSCLC, 9.68% (active); in the experiment with SN12C renal, 48.1%; in the experiment with UO-31 renal it was -3.92% (active); in the experiment with TK-10 renal it was 45%; in the experiment on ACHN renal it was 14.5%. In addition, the growth in the experiment on CAKI-1 renal is -5.73% (active); in the experiment with A498 renal it was 42.2%; in the experiment on CCRF-CEM leukemia it was 22.8%; in the experiment on MOLT-4 leukemia it was 15.3%; with SR leukemia, 28.4%; with RPMI-8226 leukemia it was 31.2%. Further, the growth is 16.7% with OVCAR-8 ovarian; 39.1% with OVCAR-5 ovarian; 19.1% in the experiment with SK-OV-3 ovarian; -0.435% (active) in the experiment with IGROV1 ovarian; 6.58% (active) in the experiment on OVCAR-3 ovarian; 69% with HS 578T breast. Moreover, the growth in the experiment with NCI/ADR-RES ovarian was 10.2%.

Consider `COc1ccc(/C(C)=C(\c2ccc(Cl)cc2)c2ccc(OCCN3CCCCCC3)cc2)cc1F`, for which the growth in the experiment with SK-MEL-2 melanoma is 74.5%; with EKVX NSCLC it was 57.7%; with SN12C renal it was 57.4%; with UO-31 renal, 32.4%; in the experiment with TK-10 renal, 81.7%; in the experiment on ACHN renal, 64.5%. The growth with CAKI-1 renal is 22.6%; in the experiment on A498 renal, 77.6%; with CCRF-CEM leukemia, 36.2%; with MOLT-4 leukemia, 26.6%; in the experiment with SR leukemia it was -12.6% (active); with RPMI-8226 leukemia, -9.96% (active). Besides, the growth with OVCAR-8 ovarian was 63.7%; in the experiment with OVCAR-5 ovarian, 58.9%; in the experiment with OVCAR-4 ovarian, 36%; in the experiment with SK-OV-3 ovarian, 71.5%; in the experiment on IGROV1 ovarian it was 56.8%; with OVCAR-3 ovarian, 54.9%. Moreover, in the experiment with NCI/ADR-RES ovarian, the growth is 65.7%.

In the case of `C=C1C(=O)O[C@H]2[C@H]1CC/C(COC(=O)/C=C\C(=O)NCc1ccc(Cn3c(=O)sn(-c4ccc(C#N)cc4)c3=O)cc1)=C\CC[C@@]1(C)O[C@@H]21`, the growth with SK-MEL-2 melanoma is -64.9% (active); in the experiment on EKVX NSCLC, -56.9% (active); in the experiment on SN12C renal, -93.8% (active); in the experiment on UO-31 renal it was -100% (active); in the experiment on TK-10 renal, -85.1% (active); in the experiment with ACHN renal it was -100% (active). In addition, the growth is -69.1% (active) in the experiment on CAKI-1 renal; -8.82% (active) in the experiment with A498 renal; -18.1% (active) with CCRF-CEM leukemia; -32.3% (active) with MOLT-4 leukemia; -37.6% (active) in the experiment with SR leukemia; -10.9% (active) in the experiment on OVCAR-8 ovarian. In addition, the growth was -83.9% (active) with OVCAR-5 ovarian; -81.1% (active) in the experiment with OVCAR-4 ovarian; 37.8% with SK-OV-3 ovarian; -98.7% (active) in the experiment with IGROV1 ovarian; -90.1% (active) with OVCAR-3 ovarian; -24.9% (active) in the experiment on HS 578T breast. The growth in the experiment on NCI/ADR-RES ovarian is 0.213% (active).

Values taken from PubChem BioAssay (NCI).
